Assay results published in PubChem BioAssay (NCI).
Compounds without any hit were thinned out: in the full panel of roughly 83,000, 20% have a hit.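 The test compound was applied at a single concentration to cells in 96-well plates for 48 hours, and percent growth was recorded.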 Values without a mark were called inactive. The source made the active and inactive calls. How the source made its calls: active means growth percent below 10; inactive means the rest.

What follows are compounds tested on SNB-19 CNS (assay: NCI-60 one-dose screen, 48 h (100 = growth as untreated, 0 = no growth, -100 = all killed)). Details: 10 µM unless noted.
`COc1cc(-c2ccc[nH]2)[nH]c1/C=C1\N=C(C)C(CC(=O)OCC(C)(C)C)=C1C` was tested, and the growth was -33.3% (active). `N#Cc1c(-c2ccc(Br)cc2)nc2c(N=Nc3ccc(S(N)(=O)=O)cc3)c(N)nn2c1N` showed a growth of 61.6%. Work on `O=[N+]([O-])c1ccccc1Nc1ccc2ccccc2c1` yielded a growth of 89.8%. `c1ccc(Nc2nc3c(s2)CCc2c[nH]cc2-3)nc1` gave a growth of 100%. `COc1ccc2cc(C(=O)N3CCC([C@@H](C)C(=O)NCc4ccc5c(c4)OCO5)CC3)[nH]c2c1` showed a growth of 25.8% [50 µM]. Compound `Nc1cc(C(=O)O)cc(-n2c(O)c(C=C3N=c4ccccc4=N3)sc2=S)c1` has a growth of 103%. Work on `CC1(C)N=C(N)N=C(N)N1c1cc(Cl)ccc1Cl` yielded a growth of 92.6%. With `CC/C(=C(\c1ccc(Cl)cc1)c1ccc(OCCN2CCCCC2)cc1)c1ccc(O)cc1` the growth was 61.1%. `O=C1O[C@@H](c2ccccc2Cl)[C@@H]2c3cc4c(cc3CCN12)OCO4` showed a growth of 99.4%. Compound `C=CCn1cc(-c2nc3ccccc3s2)c2cc(-c3ccc4c5c(cccc35)C(=O)N(CCO)C4=O)ccc21` has a growth of 93.1%. Compound `CCOC(=O)C#Cc1c(C(=O)OCC)nnn1[C@@H]1O[C@H](COC)[C@@H](OC)[C@H]1OC` has a growth of 97.9%. Work on `O=C(/C=C/c1ccccc1Cl)c1cccc(OCCCCOc2cccc(C(=O)/C=C/c3ccccc3Cl)c2)c1` yielded a growth of 100%. With `Nc1nc2ccccc2c2c(=O)c3cc(Cl)ccc3sc12` the growth was 96.1%. With `C=CC(=O)Nc1cccc(Oc2nccc(Nc3nnc(-c4ccc(Br)cc4)s3)n2)c1` the growth was 97%. `CC/C(=C(/c1ccc(O)cc1)c1ccc(OCCN2CCCCC2)cc1)c1ccc(OC)cc1` showed a growth of 94.7%. For `CNC(=O)c1cc(Oc2ccc3c(c2)sc2nc(-c4ccc(NC(=O)[C@@H](NC(=O)OC)C(C)C)cc4)cn23)ccn1`, the growth was 91.1%. For `Cn1c(=O)[nH]c(=O)c2nc3c(nc21)-c1ccccc1C3=O`, the growth was 98.1%. In the case of `COC1C(O)CC(OC2CC(OC3CC(O[C@@H]4C(=O)c5c(cc6cc(OC7CC(OC8CC(O)C(O)C(C)O8)C(O)C(C)O7)c(C)c(O)c6c5O)CC4[C@H](OC)C(=O)O)OC(C)C3O)OC(C)C2O)OC1C` (stereo not given in full), the growth is reported as 21.4%. `N#CC1=C(N)Oc2c(sc3c(F)cccc23)C1c1ccc([N+](=O)[O-])cc1` (stereo not given) was tested, and the growth was -27.9% (active). `COc1ccc(/C=C(/C(=O)N2CCNCC2)c2cc(OC)c(OC)c(OC)c2)cc1O` showed a growth of 38.4%. `Cc1ccc(NC(=O)c2cc3ccccc3cc2O)c(C)c1` showed a growth of 105%. Compound `N#Cc1c(-c2ccccc2)nc2c(c(-c3ccccc3)nn2-c2ccccc2)c1-c1ccc(N2CCCCC2)cc1` has a growth of 99.3%. `O=C(Nc1ccccc1O)c1ccc(CNc2ccnc(C(F)(F)F)c2)cc1` was tested, and the growth was 68%. Work on `COc1cc(/C=C2\C(=O)N(CCCOc3cc(O)c4c(=O)cc(-c5ccccc5)oc4c3)c3ccccc32)cc(OC)c1O` yielded a growth of 80.6%. `CN1C(=O)N2CN3CCCN(C3)CN3C(=S)NC1C23` (stereo not given) showed a growth of 99.3%. `O=c1oc2ccccc2cc1-c1nn(-c2ccccc2)cc1-c1nn[nH]n1` showed a growth of 98%. `COc1cc(OC)c2c(=O)c3c(CC=C(C)C)cc(OC)c(O)c3oc2c1` showed a growth of 92.7%. With `COC(=O)c1c2c(c[n+]([O-])c1C)C(=O)C=C(NCc1ccccc1)C2=O` the growth was -99.4% (active). Compound `N#C/C(=C\c1ccc(-c2cccc(Cl)c2)o1)C(=O)Nc1ncc(Cc2ccc(Cl)cc2)s1` has a growth of 77.4%. In the case of `O=C(/C=C/c1ccccc1)c1ccc(-n2cc(CN3CCN(c4cc5c(cc4F)c(=O)c(C(=O)O)cn5C4CC4)CC3)nn2)cc1`, the growth is reported as 72%. `N#Cc1ccc(/C=C/c2cn(-c3ccccc3)nc2-c2cccc([N+](=O)[O-])c2)cc1` showed a growth of 21.6%. `c1ccc(Cn2cc3c(c2-c2ccccc2)CCc2cnoc2-3)cc1` was tested, and the growth was 70.6%. Compound `NCCCNc1nc2ccccc2c2c(=O)c3cc(Cl)ccc3sc12` has a growth of 22.8%. In the case of `Cc1cc(C)c2c(c1)N(C)c1ncnc(-n3c(C)nc4cc(C)ccc43)c1CC2C` (stereo not given), the growth is reported as 50.4%. `CSc1ccc2c3c(n(CCCn4ccnc4)c(=O)c2c1)-c1ccccc1C3=O` showed a growth of 33.2%. Compound `COc1ccc(C(=O)/C=C/c2ccccc2)cc1S(N)(=O)=O` has a growth of 40%. With `COc1ccc(/C=N/Nc2c3ccccc3nc3ccccc23)cc1` the growth was 92.4%. With `CC1(C)CC[C@]23CC[C@]4(C)[C@H](CC[C@@H]5[C@@]6(C)C/C(=C/O)C(=O)C(C)(C)[C@@H]6CC[C@]54C)[C@H]2[C@H]1OC3` the growth was 98%. `CS(=O)(=O)Nc1cc(-c2ccc3ncnc(Nc4ccc5c(cnn5Cc5ccccc5F)c4)c3c2)cnc1Cl` gave a growth of 49.1%. `Cc1nc2sc(C(=O)Nc3cccc4ccccc34)c(N)c2cc1C(=O)c1ccccc1` was tested, and the growth was 26.9%.
